The text below walks through data of PubChem BioAssay.

Molecules are shown by their SMILES.

A short description of the test: compound effects on hepatocellular carcinoma cell viability – HepG2, calcein-AM fluorescence, 48 h, basal, profiling panel (AID 1164). Also: test concentration not given here. The conditions noted are these: higher = more signal.
Regarding `C=CC[C@H](OC(=O)Nc1ccc(OC)cc1)c1ccc(O)c2ccccc12`, the z-score is -3.1.

Take `COC(=O)[C@@]1(Cc2ccc(OC)cc2)[C@H]2c3cc(C(=O)N4CCCC4)n(CCc4cc5ccccc5[nH]4)c3C[C@H]2CN1C(=O)c1ccccc1`: the z-score is 0.471. Then `COc1ccc(CCNC(=O)[C@@]2(Sc3ccc(C)cc3)CC(=O)N(Cc3cc(C(F)(F)F)cc(C(F)(F)F)c3)[C@@H]2c2ccc(CO)cc2I)cc1`, with 0.0649. Turning to `COc1ccc(C(O)C2C=CC3C(=O)N(C)C(=O)C3N2N2CCCCC2)cc1` (configuration not stated), the z-score is 0.133. Then `COc1ccc([Si](C)(C)[C@@H]2[C@@H](CC(=O)N3CCC[C@H]3CO)O[C@]3(C(=O)N(Cc4ccc(N5C(=O)c6cccc7cccc5c67)cc4)c4ccccc43)[C@H]2C)cc1`, with -2.94; and `O=C1c2ccccc2[C@@]2(Cc3ccccc3N(C3CC3)C2=O)[C@H](c2ccc(CO)cc2)N1C1CCCCC1`, with -0.578. As to `CCOC(=O)C1=CC[C@@H](c2cc(Cl)ccc2Cl)N(S(=O)(=O)c2ccc(C)cc2)[C@H]1c1ccc(OC)cc1`, the z-score was 0.118. The figure for `CC=CC(O)C1C=CC2C(=O)N(C)C(=O)C2N1N1CCCCC1` (configuration not stated) is -0.843; for `C=C(C(=O)CC[C@H](OC(C)=O)c1cccc(OCCO)c1)C(C)C` it is -0.979; for `CC(C)C(=C=CC[C@H](O)c1ccc(OCCO)cc1)C[C@H](O)c1cc(Cl)cc(Cl)c1O` it is -0.627. The figure for `COc1ccc(C#Cc2ccc3c(c2)[C@]2(C(=O)N3)[C@H](C(=O)N3CCc4cc(OC)c(OC)cc4C3)[C@H]3C(=O)O[C@H](c4ccccc4)[C@H](c4ccccc4)N3[C@@H]2c2ccc(O)cc2)cc1` is 0.615; for `CN1C(=O)[C@@]2(CCS(=O)(=O)c3ccccc3)N=C(c3ccc(OCCCO)cc3)O[C@H]2c2ccccc21` it is -0.0319. Then `CC[C@H]1C2=C3C(CC[C@H]4C(OCc5ccc(F)cc5C(F)(F)F)OC[C@](C)([C@@H]34)N(C(=O)OC(C)(C)C)C2)C2COC(=O)OCC21` (some centres not stated), with 0.478; and `Cc1ccc(S[C@]2(C(=O)NCc3ccccc3)CC(=O)N(C(C)C)[C@@H]2c2ccc(CO)cc2I)cc1`, with -0.274. In the case of `Cc1ccc(C(C)CC(O)C2C=CC3C(=O)N(c4ccccc4)C(=O)C3N2Nc2ccc(C(C)C)cc2)o1` (configuration not stated), the z-score is 0.137. For `COCCOC(=O)N1C(=O)[C@@]2(c3cc(C#Cc4ccc(OC)cc4)ccc31)[C@H](C(=O)NC[C@H](O)c1ccccc1)[C@H]1C(=O)O[C@H](c3ccccc3)[C@H](c3ccccc3)N1[C@@H]2c1ccc(O)cc1`, the z-score was -0.862.

For `COCCOC(=O)N1C(=O)[C@@]2(c3cc(C#CC4(O)CCCCCC4)ccc31)[C@H](C(N)=O)[C@H]1C(=O)O[C@H](c3ccccc3)[C@H](c3ccccc3)N1[C@@H]2c1ccc(O)cc1`, the z-score was 0.412. On to `CC1CC/C=C\[C@H]2OC34C=CCN(C(C)C)C(=O)[C@H]3N(CCCCCO)C(=O)[C@@H]4C2C(=O)O1` (some centres not stated), for which the z-score was 0.29. As to `CCOC(=O)C1=CC[C@@H](c2ccccc2)N(S(=O)(=O)c2ccc(C)cc2)C1`, the z-score is -0.165. Then `CCN(CC)c1ccc(N2CC=CC34O[C@@H]5/C=C\CCC(C)OC(=O)C5[C@H]3C(=O)N(CCO)[C@@H]4C2=O)cc1` (some centres not stated), with 0.498; and `C=CCOC(=O)[C@H]1[C@@H]2C(=O)O[C@@H](c3ccccc3)[C@@H](c3ccccc3)N2[C@@H](c2ccc(OCCOC(=O)[C@H]3C[C@H]4C(=O)N[C@@H](CCCC[N+](C)(C)C)C(=O)N4[C@H]3c3cccc(OCCO)c3)cc2)[C@]12C(=O)Nc1ccc(I)cc12`, with 1.67. Then `O=C1C[C@@](C(=O)NCC(F)(F)F)(c2ccc([N+](=O)[O-])cc2)[C@@H](c2ccc(CO)cc2)N1C1CCCCC1`, with 0.268.
